Compound activity (PubChem BioAssay)
Shown are actives, neighbours in structure and some others; about 2.4% of the full set was active somewhere.
D2 PAM-1 = positive allosteric modulators of human D2 dopamine receptor. HEK293 T-REx D2, calcium flux, EC20 dopamine potentiation. potentiation, % at 10 µM. actives 0.34% (n = 340,000). AID 485347;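 active means potentiation over 3 SD above the plate norm, cut at about 30% in these data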; further: 0% is about no effect
Target sequence (P14416 whole entry, looked up): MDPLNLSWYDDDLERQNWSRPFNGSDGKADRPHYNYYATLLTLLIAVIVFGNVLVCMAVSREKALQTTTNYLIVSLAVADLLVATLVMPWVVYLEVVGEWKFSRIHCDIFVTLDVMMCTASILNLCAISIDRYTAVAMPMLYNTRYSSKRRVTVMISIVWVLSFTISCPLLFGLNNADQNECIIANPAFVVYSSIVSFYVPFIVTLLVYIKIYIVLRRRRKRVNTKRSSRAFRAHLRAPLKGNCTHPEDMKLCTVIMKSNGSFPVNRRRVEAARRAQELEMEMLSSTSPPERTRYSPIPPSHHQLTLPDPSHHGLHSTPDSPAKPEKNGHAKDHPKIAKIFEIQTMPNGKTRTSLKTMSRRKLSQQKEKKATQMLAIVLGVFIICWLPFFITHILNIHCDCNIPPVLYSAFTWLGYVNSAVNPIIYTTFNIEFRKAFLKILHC
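Using a no-wash calcium dye in inducible, force-coupled HEK293 Trex cells expressing D2, we tracked fluorescence each second for 180 s after compound, then for 180 s after EC20 dopamine to detect augmented signalling.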
D2 ag-1 = D2 dopamine receptor (human) agonism; P14416; HEK293 T-REx D2 cells, calcium flux agonist mode; actives 0.53% (n = 340,000); AID 485358; activation, % at 2 µM;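 active means activation over 3 SD above normal in the single-dose calcium agonist read, cut at about 30% in these data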; further: 0% is about no effect
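Tetracycline-induced HEK293 T-REx cells with force-coupled D2 receptor, plated overnight at 30 C, loaded with no-wash calcium dye. After a 10 s baseline, compound was pin-added and calcium flux read kinetically for 180 s; calcium rises flagged agonists.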
D2 ag-2 = activates the human D2 dopamine receptor; P14416; DiscoveRx PathHunter D2 beta-arrestin, luminescence, 90 min; 100% = 57 uM dopamine signal; activation, % (no concentration beside the values); actives 0.084% (n = 360,000); in the data active means activation above about 40%; inconclusive means between about 15% and that limit
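DiscoveRx PathHunter D2 beta-arrestin cells (2,100/well) attached overnight, then compound-stimulated 90 min at 37 C in HBSS/10 mM HEPES/0.1% Tween-20 buffer; beta-galactosidase complementation read by luminescence after 1 h at ambient temperature. Dopamine 57 uM final (EC100) as control.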
D2 PAM-2 = potentiates the human D2 dopamine receptor allosterically; P14416; DiscoveRx D2 beta-arrestin cells, luminescence, 90 min; 100% = 57 uM dopamine signal; potentiation, % (concentration not given with the values); actives 0.23% (n = 360,000); AID 624464; in the data active means potentiation above about 50%; inconclusive means mostly about 30% to 49%
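D2 cells co-treated with compound plus 50 nM dopamine (EC20) for 90 min at 37 deg C to detect potentiation. Beta-arrestin recruitment was read as enzyme-fragment luminescence after 1 h at ambient temperature. Full response was set by 57 uM dopamine.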
D2 antagonist = antagonizes the human D2 dopamine receptor; P14416; HEK293 TREx D2 cells, calcium flux, dopamine EC80; inhibition, % at 10 µM; actives 2% (n = 340,000); in the data active means inhibition above about 30%; inactive means below that, where a call was filed; further: 0% is about no effect
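Calcium flux kinetic readout in an inducible HEK293 TREx D2 line plated overnight at 30 C. After 180 s compound exposure, an EC80 dopamine challenge follows with another 180 s kinetic read to detect antagonism.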
* marks the source's active call; other numbers are inactive results; ? = inconclusive; . = no result shown.

SMILES	D2 PAM-1	D2 ag-1	D2 ag-2	D2 PAM-2	D2 antagonist
Cc1ccccc1-c1nn2c(=O)cc(CN3CCN(C(=O)COc4ccccc4Cl)CC3)nc2s1	-3.7	-0.5	.	.	.
COc1ccc(CNC(=O)CCC(=O)N2C[C@H]3C[C@H](C2)c2cccc(=O)n2C3)cc1OC	-1.7	0.4	-2.8	-25.7	36.4*
N#Cc1cc2c(nc1SCC(=O)Nc1ccc(C(F)(F)F)cc1)C1CCN2CC1	-6.7	.	.	.	.
Cc1cccc(-c2nn3c(=O)cc(CN4CCN(C(=O)COc5ccc(Cl)cc5)CC4)nc3s2)c1	-0.8	-1.0	.	.	.
CCN(CC)c1ccc(/C=N/c2sc3c(c2C#N)C2CCN3CC2)c(O)c1	9.4	33.7*	-8.3	-35.4	16.7
CN1C(=O)C(=Cc2cn(CC(=O)N3CCCC3)c3ccccc23)C(=O)N(C)C1=O	30.7*	-0.9	-3.3	-4.9	30.2*
CN1CCN(c2ccc(N)cc2Cl)CC1	-15.2	2.3	-0.9	-18.5	45.9*
O=C(Nc1ccon1)c1cccn(Cc2cccc([N+](=O)[O-])c2)c1=O	20.5	0.4	.	.	.
CCCCn1c(N)c(C(=O)OCCOC)c2nc3ccccc3nc21	.	.	-2.5	3.5	.
Cc1cccc(Cn2cccc(C(=O)Nc3nc4ccccc4s3)c2=O)c1	-2.2	0.8	.	.	.
COc1ccc(-c2nc(CN3C(=O)CN=C(c4ccccc4)c4ccccc43)c(C)o2)cc1	-2.7	.	.	.	.
COc1ccc(CN2CC=C(c3ccc(F)cc3)CC2)cc1Br	-32.0	-0.1	-1.2	-11.4	62.9*
CC(C)N1CCN(Cc2cccc([N+](=O)[O-])c2)CC1	.	-0.6	-3.0	-7.9	-3.2
Cc1[nH]c2ccccc2c1C(=O)CN1CC=C(c2ccccc2)CC1	-28.0	3.5	-3.1	-8.4	10.0
O=c1[nH]c2ccccc2n1CCCN1CCC(n2c(=O)[nH]c3cc(Cl)ccc32)CC1	.	.	.	.	97.4*
COc1ccc(CN2CCN(Cc3ccccc3F)CC2)cc1	-16.5	0.0	-4.2	-20.6	30.7*
O=C(COc1ccc(Br)cc1)Nc1ccc(Cl)cc1C(=O)c1ccccc1	4.0	-0.6	.	.	.
CCN(CC)CCSc1nc2ccccc2c(=O)n1-c1ccc(Cl)cc1	-0.2	-4.1	.	.	.
Cc1cccc(-n2c(CC3C(=O)Nc4ccc(C)cc43)nc3ccccc3c2=O)c1 (stereo not given)	4.4	3.6	.	.	.
CC(C)Oc1ccc(CCN)cc1Cl	-6.2	1.1	0.7	-14.1	7.8
COc1ccc(Br)cc1CN1CCN(CCO)CC1	-23.4	0.1	0.0	-25.1	54.7*
NS(=O)(=O)OC(CCc1ccccc1)C(Cl)(Cl)Cl (stereo not given)	7.4	1.8	0.6	-0.1	38.5*
Cc1ccc(-c2nn3c(=O)cc(CN4CCN(C(=O)COc5ccc(C)c(C)c5)CC4)nc3s2)cc1	11.7	-0.2	.	.	.
COc1ccc2c(c1O)-c1c(OC)c(OC)cc3c1[C@H](C2)N(C)CC3	-3.4	0.1	-7.5	-29.8	14.4
O=[N+]([O-])c1ccccc1CN1CC=C(c2ccc(F)cc2)CC1	-1.2	-0.2	-5.1	-5.8	17.9
SMILES	D2 PAM-1	D2 ag-1	D2 ag-2	D2 PAM-2	D2 antagonist
CCOC(=O)c1c(N)n(Cc2ccco2)c2nc3ccccc3nc12	-13.3	10.6	-7.6	-9.9	30.0*
CNCCc1ccc(O)c(O)c1	.	.	76.5*	66.4*	.
O=C(C[N+]12CCC(CC1)C(OC(=O)c1ccccc1)C2)c1ccc([N+](=O)[O-])cc1 (stereo not given)	4.0	-1.1	0.3	-2.0	33.0*
CCOC(=O)C(NC(=O)CC)(Nc1ccc(C(O)(C(=O)OCC)C(F)(F)F)cc1C)C(F)(F)F (stereo not given)	15.2	-0.6	-4.1	0.4	34.2*
Cc1ccc2c(c1)C1CN(C)CCC1N2C(=O)/C=C/c1ccc2c(c1)OCO2 (stereo not given)	-10.3	0.3	-2.2	-10.9	21.4
COc1ccccc1-n1c(-c2ccccc2)nc2ccccc2c1=O	-0.9	0.1	-4.1	-18.5	39.8*
Cc1ccccc1NC1=NCCCS1	5.7	0.5	-0.5	-11.0	-21.8
N#Cc1cccc(NC(=O)c2sc3nc4c(cc3c2N)N2CCC4CC2)c1	2.1	0.2	.	.	.
COc1ccc2c(c1OC)CN1CCc3cc4c(cc3C1C2)OCO4 (stereo not given)	-22.3	0.2	-0.2	-23.3	86.2*
COCCOC(=O)c1c(N)n(Cc2ccccc2)c2nc3ccccc3nc12	-0.1	-1.8	-1.8	12.7	36.2*
O=C1CC(c2ccccc2Br)c2c(c3ccccc3oc2=O)O1 (stereo not given)	3.2	0.1	.	.	.
CCn1cc(C=C2C(=O)NC(=O)NC2=O)c2ccccc21	-1.3	1.1	-2.5	3.4	37.9*
CCCCOc1ccc(CCN)cc1Cl	3.1	2.9	-5.7	-20.3	41.8*
CC(C)OCC(O)CN1CC2C[C@@H](C1)Cn1c2cccc1=O (stereo not given in full)	-14.3	22.6	7.0	3.6	41.7*
CCN(CC)C(=O)c1ccc(NC(=O)CCn2nc(-c3ccc(Cl)cc3)c3ccccc3c2=O)cc1	-9.0	-1.3	.	.	.
OC(CNC1CCCCC1)C(F)(F)F (stereo not given)	-1.9	-0.7	-2.3	-3.8	39.7*
CCOc1ccccc1NC(=O)c1cccn(Cc2ccccc2C)c1=O	11.5	0.9	.	.	.
CCC(C)C(NC(=O)CCCNC(=O)CCC(=O)OC1O[C@H]2OC3(C)CC[C@H]4[C@H](C)CCC(C1C)C24OO3)C(=O)O (stereo not given in full)	16.3	0.1	.	.	17.8
O=C(Nc1ccc2c(c1)OCO2)c1cccn(Cc2ccc(F)cc2)c1=O	1.8	0.7	.	.	.
Cc1ccccc1-n1nc(C)c2c1NC(=O)CSC2c1ccc(N(C)C)cc1 (stereo not given)	5.2	2.9	.	.	.
CC(C)NC(C)C(=O)c1ccc2ccccc2c1 (stereo not given)	18.7	-0.9	-12.3	-19.7	46.0*
CN1CSC(=S)N(C)C1	6.8	0.1	-6.4	-2.5	41.5*
CCCCc1nc2ccccc2c(=O)n1-c1cccc(OC)c1	9.7	-2.5	.	.	.
CCOc1ccc2nc(NC(=O)c3cccn(Cc4ccccc4)c3=O)sc2c1	3.1	0.9	.	.	.
Cc1ccc(NC(=O)CN2C(=O)CN=C(c3ccccc3)c3ccccc32)cc1	-3.4	1.3	.	.	.
Cc1ccc(CNC(=O)CCCn2c(=O)c3sccc3n(CC(=O)Nc3c(C)cccc3C)c2=O)cc1	-3.3	.	.	.	.
Cc1oc(-c2ccc(Cl)cc2)nc1CN1C(=O)CN=C(c2ccccc2)c2cc(Cl)ccc21	-4.8	2.6	.	.	.
CCOC(=O)c1ccc(N2C(=O)CC(N3CC=C(c4ccc(F)cc4)CC3)C2=O)cc1 (stereo not given)	1.0	-1.2	-0.9	-1.2	-9.4
COC(=O)C1=C(c2ccccc2OCc2ccccc2)C[C@@H]2CC[C@H]1N2C(=O)NC1CCN(Cc2ccccc2)CC1	-20.5	-0.3	4.6	-23.6	59.5*
COc1ccc(C)cc1NC(=O)N(Cc1ccc2c(c1)OCO2)C1CCN(Cc2ccccc2)CC1	-6.6	0.3	.	.	.
